Reference: PubChem BioAssay
“And” between values parts separate entries of the source, which are not always exact repeats. Equal entries are not always repeated. The source made the active and inactive calls. No rule for the calls is given here.

Assays:
[1] = enhancers of glutamate uptake in motor neurons, MN-1 cell line (AID 1612); conditions: MN-1 motor neuron cells, stronger effect = higher value;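 also: tested at 1 µM final; 0% = mean of DMSO vehicle wells on each plate; positive means more glutamate uptake than control and negative means less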
[2] = reducers of polyQ inclusions in PC12 cells, cell-based, NGF-treated PC12, GFPQ80 (AID 1614); conditions: PC12 NGF-treated GFP-polyQ80 inclusion reduction;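 also: lower means fewer inclusions and 0 means no inclusions at all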
[3] = suppressors of polyglutamine aggregation in yeast, 75Q-TubH (AID 1616); conditions: S. cerevisiae 75Q-TubH polyglutamine aggregation suppression; stronger effect = higher value
[4] = circadian clock period modulators, cell-based, LOPAC library, luminescence reporter (AID 2774); conditions: circadian reporter cells, at 7 µM, actives lie on both sides;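 also: values are relative to mean of DMSO wells on each plate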
[5] = hESC survival regulators, cell-based (AID 493140); conditions: human embryonic stem cell survival screen; stronger effect = higher value;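 also: cells exposed to compounds for four days before counting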

Structure (SMILES) | glutamate uptake change [1] | inclusion score [2] | aggregation suppression score [3] | period change [4] | survival [5]
CC(C)NNC(=O)c1ccncc1 | -13.1% | 2 | 1.22 | 0.33 h (inactive) | 24.2 (inactive)
CCn1cc(C(=O)O)c(=O)c2cc3c(cc21)OCO3 | 5.71% | 2 | 1.09 | 0.16 h (inactive) | 33.2 (inactive)
CCO/C([O-])=N/c1c[n+](N2CCOCC2)no1 | 3.92% | 2 | 1.23 | 0.065 h (inactive) | 4.75 (inactive)
C=CCc1ccccc1OCC(O)CNC(C)C (stereo not given) | -6.27% | 2 | 1.42 | 0.15 h (inactive) | 7.25 (inactive)
CN1CCN(CC(=O)N2c3ccccc3C(=O)Nc3cccnc32)CC1 | -10.6% | 2.5 | 1.19 | 0.09 h (inactive) | 8.33 (inactive)
CN1CCC(=C2c3ccccc3CC(=O)c3sccc32)CC1 | 0.39% | 2 | 1.2 | -0.04 h (inactive) | 5.83 (inactive)
NCCCCCC(=O)O | -5.97% | 2 | 1.27 | 0.065 h (inactive) | 2 (inactive)
C[C@](N)(Cc1ccc(O)c(O)c1)C(=O)O | 33% | 2 | 1.39 | -0.07 h (inactive) | 3.58 (inactive)
CN1Cc2c(N)cccc2C(c2ccccc2)C1 (stereo not given) | -14.3% | 2 | 1.65 | -0.06 h (inactive) | 19.8 (inactive)
O=C(O)c1cccnc1Nc1cccc(C(F)(F)F)c1 | 6.09% | 1 | 0.0604 | 0.085 h (inactive) | 22.6 (inactive)
N[C@@H](Cc1ccc(O)c(O)c1)C(=O)O | -2.7% | 2 | 1.67 | 0.105 h (inactive) | 9.67 (inactive)
C[N+]1(CCCCC[N+]2(C)CCCC2)CCCC1 | 1.85% | 2 | 1.31 | 0.04 h (inactive) | 22.2 (inactive)
CCN(CC)CCNC(=O)c1cc(S(C)(=O)=O)ccc1OC | -0.98% | 2 | 1.49 | 0.15 h (inactive) | 16.2 (inactive)
CCN(CC)CCOCCOC(=O)C1(c2ccccc2)CCCC1 | 7.48% | 1.5 | 1.37 | 0.125 h (inactive) | 5.08 (inactive)
Cc1cccc(C)c1OCC(C)N (stereo not given) | 6.77% | 2 | 1.44 | 0.025 h (inactive) | 21.7 (inactive)
CCCN(CCC)C(=O)C(CCC(=O)O)NC(=O)c1ccccc1 (stereo not given) | 11.9% | 1 | 1.2 | 0.02 h (inactive) | 19.6 (inactive)
Cc1nnc(SCC2=C(C(=O)O)N3C(=O)[C@@H](NC(=O)Cn4cnnn4)[C@H]3SC2)s1 | 0.76% | 2 | 1.05 | -0.065 h (inactive) | 2.58 (inactive)
NNc1nncc2ccccc12 | 4.84% | 2 | 1.4 | 0.12 h (inactive) | 18.2 (inactive)

Structure (SMILES) | glutamate uptake change [1] | inclusion score [2] | aggregation suppression score [3] | period change [4] | survival [5]
CCn1cc(C(=O)O)c(=O)c2cc(F)c(N3CCNC(C)C3)c(F)c21 (stereo not given) | -4.22% | 2 | 1.06 | -0.015 h (inactive) | 17.1 (inactive)
COc1ccc(CN(CCN(C)C)c2ccccn2)cc1 | 0.17% | 2 | 1.48 | 0.06 h (inactive) | 21.9 (inactive)
CN(C)CCC(c1ccccc1)c1ccccn1 (stereo not given) | 24.1% | 2 | 1.23 | -0.08 h (inactive) | 15 (inactive)
O=C1CC2(CCCC2)CC(=O)N1CCCCN1CCN(c2ncccn2)CC1 | 15.2% | 2 | 1.24 | -0.08 h (inactive) | 4 (inactive)
CC[N+](CC)(CC)CCOc1cccc(OCC[N+](CC)(CC)CC)c1OCC[N+](CC)(CC)CC | 40.5% | 2 | 1.15 | 0 h (inactive) | 28.5 (inactive)
Cc1cc(C(C)(C)C)cc(C)c1CC1=NCCN1 | 16.9% | 2 | 1.86 | 0.03 h (inactive) | 6.75 (inactive)
C#CCN(C)Cc1ccccc1 | -1.37% | 2 | 1.43 | 0.06 h (inactive) | 31.2 (inactive)
CS(=O)(=O)Nc1ccc([N+](=O)[O-])cc1Oc1ccccc1 | -10.7% | 2 | 0.728 | 0.17 h (inactive) | 16.8 (inactive)
CN(C)CCOC(=O)COc1ccc(Cl)cc1 | -7.05% | 2 | 1.56 | -0.09 h (inactive) | 8.75 (inactive)
O=c1c(O)c(-c2ccc(O)c(O)c2)oc2cc(O)cc(O)c12 | 12.9% | 1 | 1.03 | -0.025 h (inactive) | 4.17 (inactive) and 87 (inactive)
CCC1(C)CC(=O)NC1=O (stereo not given) | -2.95% | 2 | 1.06 | 0.01 h (inactive) | 28.8 (inactive)
COc1ccccc1OCC(O)CO (stereo not given) | -12.9% | 2 | 0.924 |  | 4.75 (inactive)
Cc1ccc(C(=O)c2ccc(CC(=O)O)n2C)cc1 | 12.3% | 2 | 0.801 |  | 3.83 (inactive)
Cc1nnc(NS(=O)(=O)c2ccc(N)cc2)s1 | 17.5% | 2 | 1.24 |  | 5.75 (inactive)
COc1ccc2[nH]cc(CCNC(C)=O)c2c1 | 7.67% | 2 | 1.76 | -0.21 h (inactive) | 15.4 (inactive)
O=C(COc1ccc(Cl)cc1)N1CCN(Cc2ccc3c(c2)OCO3)CC1 | 0.58% | 2.5 | 1.39 |  | 7.17 (inactive)
CC(=O)NS(=O)(=O)c1ccc(N)cc1 | 16.9% | 2 | 1.16 |  | 17.3 (inactive)
